PRMT1 inh: PRMT1 methyltransferase inhibitors, primary screen, biochemical, fluorescence polarization | AID 652257, 2013 | inhibition, % at 2.79 µM | recombinant PRMT1, activity-based probe fluorescence polarization | Protein arginine N-methyltransferase 1 (Homo sapiens), Q99873 | hit rate 1.3% among 370,000;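 active = inhibition above about 21% made by adding two undisclosed values, limit read from the data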
rCAG RNA binder: binders of r(CAG) RNA repeats, primary screen, biochemical, fluorescence; r(CAG) RNA repeat, TO-PRO-1 dye displacement fluorescence; inhibition, % at 3 µM; hit rate 1.3% among 370,000;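 active = inhibition above the plate cutoff, the mean of all test compounds on that plate plus 3 SD, cut at about 35% in these data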;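 also: 0% = DMSO alone and 100% = 100 µM mitoxantrone as full dye displacement; higher means more dye released from RNA so lower well fluorescence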
TLR9-MyD88 inh: inhibitors of TLR9-MyD88 association in cells, primary screen, cell-based, CHO, BLA complementation, fluorescence; Toll-like receptor 9 (Homo sapiens) + Myeloid differentiation primary response protein …; CCF4 FRET ratio; inhibition, % at 4.98 µM; hit rate 0.21% among 340,000; AID 504734, 2011;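 active = inhibition above the mean over all tested compounds plus 3 SD, cut at about 21% in these data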;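 also: 0% = DMSO only wells and 100% = clavulanate BLA inhibitor control wells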
NOD2-RIPK2 inh: NOD2-RIPK2 binding disruptors in cells, primary screen, fluorescence, CHO cells, BLA complementation; Receptor-interacting serine/threonine-protein kinase 2 (Homo sapiens), O43353; hit rate 0.38% among 360,000; inhibition, % at 4.98 µM; CCF4 ratio; in the data active = inhibition above about 21%;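 also: 0% = vehicle only and 100% = reference blocker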
Target sequence (O43353 whole entry, looked up): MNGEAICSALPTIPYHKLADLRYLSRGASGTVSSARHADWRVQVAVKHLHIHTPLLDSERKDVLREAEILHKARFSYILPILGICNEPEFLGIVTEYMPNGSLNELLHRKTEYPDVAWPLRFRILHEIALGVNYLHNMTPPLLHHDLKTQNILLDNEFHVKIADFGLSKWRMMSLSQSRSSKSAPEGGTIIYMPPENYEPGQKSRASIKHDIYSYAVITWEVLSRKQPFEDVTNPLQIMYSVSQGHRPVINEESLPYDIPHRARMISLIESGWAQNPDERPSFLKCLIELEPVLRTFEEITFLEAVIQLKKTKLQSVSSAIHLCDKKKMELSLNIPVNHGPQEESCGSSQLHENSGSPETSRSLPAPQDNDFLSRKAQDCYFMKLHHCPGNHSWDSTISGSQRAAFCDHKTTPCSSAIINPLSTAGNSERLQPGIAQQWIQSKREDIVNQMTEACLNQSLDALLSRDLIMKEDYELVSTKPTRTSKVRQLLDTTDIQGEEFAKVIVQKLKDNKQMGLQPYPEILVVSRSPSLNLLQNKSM
ABHD5 PLIN5 PPI: ABHD5-PLIN5 interaction inhibitors, primary screen, cell lysate, split luciferase complementation, luminescence; AID 602281, 2012; Perilipin-5 (Homo sapiens) + 1-acylglycerol-3-phosphate O-acyltransferase ABHD5 (Homo …; hit rate 0.78% among 360,000; Split G. princeps luciferase complementation, 4 h; inhibition, % at 4 µM;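 active = inhibition above the mean inhibition across every tested compound plus 3 SD, cut at about 22% in these data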;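 also: 0% = DMSO only wells and the 100% control is not disclosed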
TLR4-MyD88 BLA: inhibitors of TLR4-MyD88 association in cells, primary screen, cell-based, HeLa CL3-4, BLA complementation, FRET ratio; AID 861, 2007; HeLa CL3-4 TLR4/MyD88 BLA complementation; hit rate 0.18% among 200,000; inhibition, % at 8.4 µM; in the data active = inhibition above about 25%;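 also: 0% = vehicle and 100% = reference inhibitor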
TLR4-MyD88 conf: TLR4-MyD88 association inhibitors, retest, confirmation, cell-based, HeLa CL3-4, BLA complementation, FRET ratio; shares compounds with TLR4-MyD88 BLA; CCF4 FRET ratio; inhibition, % at 8.4 µM; hit rate 50% among 350; AID 941, 2007;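 active = mean inhibition across three repeat runs above about 25% carried over from the earlier screen, limit read from the data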;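 also: plate controls were DMSO only for no effect and clavulanic acid blocking BLA at full dose for full effect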
BLA inh HeLa: beta-lactamase inhibition flagged in TLR4-MyD88 counter-screen; shares compounds with TLR4-MyD88 BLA; HeLa BLA reporter, CCF4 FRET ratio; inhibition, % at 8.4 µM; hit rate 63% among 350;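 active = mean inhibition over three repeats above about 26% taken from the earlier screen, limit read from the data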;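 also: HeLa cells stably expressing beta-lactamase reporter as counterscreen for TLR4-MyD88 inhibitors; 0% = DMSO and 100% = clavulanic acid full inhibition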
TLR9-MyD88 cf: TLR9-MyD88 association inhibitors, retest, confirmation, cell-based, CHO, BLA complementation, fluorescence, triplicate; inhibition, % at 4.98 µM; hit rate 51% among 680; CCF4 FRET ratio; shares compounds with TLR9-MyD88 inh;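 active = mean inhibition across three repeats above about 21% taken from the earlier screen, limit read from the data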;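 also: blue over green emission ratio reports constitutive TLR9 MyD88 association via BLA complementation; 0% = DMSO vehicle wells and 100% = clavulanate BLA inhibitor wells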
BLA counter-1: beta-lactamase reporter inhibitors in CHO cells, artefact control for TLR9-MyD88 binding inhibitor project, cell-based, fluorescence | shares compounds with TLR9-MyD88 inh | inhibition, % at 4.98 µM | CHO-BLA cells, CCF4 FRET ratio, BLA reporter | hit rate 7% among 680;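 active = mean inhibition above a 50% cutoff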;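 also: counterscreen of TLR9-MyD88 hits on CMV-driven BLA in CHO-K1 cells; 0% = DMSO alone and 100% = clavulanate blocking BLA; higher means less blue over green ratio so more BLA blockade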
TLR9 CHO tox: CHO cell viability loss – luminescence, single concentration, cytotoxicity control for TLR9-MyD88 binding inhibitor project | shares compounds with TLR9-MyD88 inh | inhibition, % at 4.98 µM | hit rate 39% among 680 | TLR9-MyD88 CHO cells cytotoxicity; in the data active = inhibition above about 11%
ABHD5-PLIN5 conf: ABHD5-PLIN5 interaction inhibitors, confirmation, biochemical, luminescence | inhibition, % at 4 µM | hit rate 67% among 2,200 | shares compounds with ABHD5 PLIN5 PPI; in the data active = inhibition above about 23%;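 also: 0% = DMSO vehicle wells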
HNF4 split-luc: HNF4 dimerization inhibitors, counter-screen for ABHD5-PLIN5 interaction inhibitor project, biochemical, split-luciferase complementation, luminescence; shares compounds with ABHD5 PLIN5 PPI; inhibition, % at 4 µM; hit rate 77% among 2,200;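 active = mean inhibition across replicate wells exceeding the computed hit threshold, cut at about 13% in these data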;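 also: light from luciferase halves that rejoin when HNF4 fusion proteins dimerize; 0% = DMSO only wells and the 100% control is not given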
NOD2-RIPK2 conf: NOD2-RIPK2 binding disruptors, retest, confirmation, fluorescence, CHO cells, BLA complementation, triplicate; shares compounds with NOD2-RIPK2 inh; CCF4 FRET; inhibition, % at 4.98 µM; hit rate 70% among 1,200;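 active = mean inhibition across replicates above a set limit taken from the earlier primary screen, cut at about 21% in these data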;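 also: 0% = DMSO-only wells and the high end = clavulanate BLA-blocked wells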
BLA counter-2: counter-screen for NOD2-RIPK2 interaction inhibitors: BLA reporter | inhibition, % at 4.98 µM | hit rate 57% among 1,200 | AID 624371 | shares compounds with NOD2-RIPK2 inh | CHO BLA reporter, CCF4 FRET ratio, counterscreen;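 active = mean inhibition above the low-control mean inhibition plus three low-control SD, cut at about 11% in these data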;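 also: 0% = DMSO only wells and 100% = clavulanate high control wells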
rCAG binder conf: small molecules binding CAG repeat RNA – biochemical, fluorescence, confirmation. inhibition, % at 3 µM. r(CAG) RNA repeat, TO-PRO-1 dye displacement fluorescence. hit rate 70% among 4,300. shares compounds with rCAG RNA binder;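 active = inhibition above a per-plate cutoff, the mean inhibition of sample wells plus 3 SD, cut at about 35% in these data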;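 also: loss of TO-PRO-1 fluorescence as compound displaces dye from 1x1 AA loop RNA; 0% = DMSO only wells and 100% = 100 µM mitoxantrone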
DNA CAG counter: displacement of TO-PRO-1 from CAG DNA duplex, counter-screen for rCAG RNA repeat binder project, biochemical, fluorescence, TO-PRO-1 dye, d(CAG) DNA oligo | hit rate 94% among 4,300 | inhibition, % at 3 µM | shares compounds with rCAG RNA binder | d(CAG) DNA oligo TO-PRO-1 dye displacement;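 active = inhibition above its plate's cutoff, the mean test-well inhibition plus 3 SD, cut at about 4.8% in these data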;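 also: 0% = DNA dye mix with DMSO and 100% = 100 µM mitoxantrone; hits displace the dye from DNA and so lower well fluorescence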
PRMT1 confirm: PRMT1 methyltransferase inhibitors, confirmation, biochemical, fluorescence polarization, triplicate. recombinant His-PRMT1, activity-based probe fluorescence polarization. inhibition, % at 2.79 µM. hit rate 42% among 3,300. shares compounds with PRMT1 inh. AID 687036, 2013;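 active = mean inhibition across replicates above the hit cutoff derived for the earlier primary screen, cut at about 22% in these data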
* marks the source's active call; other numbers are inactive results; · = no result shown. A selection: hits, their analogues and other compounds. The true share with any hit is near 3.3%.

SMILES	PRMT1 inh	rCAG RNA binder	TLR9-MyD88 inh	NOD2-RIPK2 inh	ABHD5 PLIN5 PPI	TLR4-MyD88 BLA	TLR4-MyD88 conf	BLA inh HeLa	TLR9-MyD88 cf	BLA counter-1	TLR9 CHO tox	PRMT1 confirm	others
COc1cc(C(O)c2nc(-c3cccc(C#N)c3)cs2)ccc1F (configuration not stated)	-1	0	·	0	9	·	·	·	·	·	·	·
O=C(COC(=O)c1c2c(nc3ccccc13)/C(=C/c1ccco1)CC2)NC1CCCC1	35*	68*	19	2	9	45*	45*	69*	·	·	·	28*	rCAG binder conf=60*;DNA CAG counter=34*
COC(=O)C1=C(O)/C(=C\c2ccc(CNS(=O)(=O)c3ccc(Cl)cc3)o2)N=C1C	56*	37*	-5	-7	32*	4	·	·	·	·	·	15	ABHD5-PLIN5 conf=29*;HNF4 split-luc=39*;rCAG binder conf=42*;DNA CAG counter=15*
COc1ccc(C(=O)c2sc3nc(C)cc(-c4cccs4)c3c2N)cc1	6	-1	56*	64*	-7	34*	14	20	45*	46	2	·	NOD2-RIPK2 conf=37*;BLA counter-2=71*
CCOc1ccc(-n2c(SCC(=O)Nc3ccc4c(c3)OCCO4)nnc2-c2ccncc2)cc1	-5	2	·	·	·	·	·	·	·	·	·	·
Cn1c(-c2c(N)n(C3CCCC3)c3nc4ccccc4nc23)nc2ccccc21	-1	9	40*	29*	-5	68*	69*	96*	·	·	·	·	NOD2-RIPK2 conf=78*;BLA counter-2=83*
CCOC(=O)C1(C)CCCN(C(=O)c2ccc(OC(F)F)cc2)C1 (configuration not stated)	-2	-1	·	-2	-3	·	·	·	·	·	·	·
Nc1ccc2c(C(F)(F)F)cc(=O)oc2c1	4	0	55*	51*	-3	49*	41*	66*	36*	41	-1	·	NOD2-RIPK2 conf=64*;BLA counter-2=68*
Cc1onc(-c2ccccc2)c1C(=O)NCCCc1ccccc1	-1	0	-4	7	11	·	·	·	·	·	·	·
O=S(=O)(Nc1nc2ccccc2nc1NCc1ccco1)c1ccc(Cl)cc1	10	21	-4	-6	10	6	·	·	·	·	·	·
O=C(OCCN1C(=O)c2cccc3c(N4CCOCC4)ccc(c23)C1=O)c1ccccc1Cl	78*	-5	40*	53*	-3	41*	46*	65*	·	·	·	65*	NOD2-RIPK2 conf=54*;BLA counter-2=60*
O=C(Nc1nc(-c2ccccc2)cs1)c1ccccc1NS(=O)(=O)c1ccc(F)cc1	3	89*	5	3	-3	26*	3	4	·	·	·	·	rCAG binder conf=89*;DNA CAG counter=70*
CCOC(=O)C1=C(CSc2nc(-c3ccccc3)ccc2C#N)OC(N)=C(C#N)C1c1ccc(OC)cc1 (configuration not stated)	48*	26	7	17	-7	26*	15	24	·	·	·	10
CC1CCCCC1NC(=O)COC(=O)c1c2c(nc3ccccc13)/C(=C/c1ccco1)CC2 (configuration not stated)	16	53*	-12	9	2	61*	49*	85*	·	·	·	·	rCAG binder conf=51*;DNA CAG counter=28*
COc1ccc(C2Nc3ccccc3C(=O)N2Cc2ccco2)cc1COc1ccccc1C (configuration not stated)	3	·	·	·	·	·	·	·	·	·	·	·
Oc1c(Cl)cc(Cl)cc1/C=C/c1ccc2cccc(O)c2n1	0	41*	27*	37*	-2	34*	19	43*	20	18	-8	·	NOD2-RIPK2 conf=47*;BLA counter-2=54*;rCAG binder conf=56*;DNA CAG counter=21*
CCN(CC)c1ccc2cc(-c3nc(-c4ccc(OC)cc4)cs3)c(=O)oc2c1	45*	-310	·	·	·	80*	90*	115*	·	·	·	78*
O=C(C1=NN(c2ccccc2)C2C(=O)N(c3ccccc3Cl)C(=O)C12)c1ccccc1 (configuration not stated)	0	7	28*	42*	-15	38*	21	27*	17	16	-3	·	NOD2-RIPK2 conf=47*;BLA counter-2=48*
CCC(=O)OCCNc1cc(Sc2nc3ccccc3[nH]2)c2nonc2c1[N+](=O)[O-]	84*	12	56*	80*	43*	29*	20	-10	·	·	·	76*	ABHD5-PLIN5 conf=63*;HNF4 split-luc=111*;NOD2-RIPK2 conf=93*;BLA counter-2=48*
